Screen size: about 63,000 compounds; about 1,100 (1.7%) were called active. The sample holds actives, similar compounds and a random draw of the others, so the mix is not that of the screen.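 Rule for the calls: active = compounds whose percent cytotoxicity in the single-dose primary screen, scaled between solvent and toxic-drug controls, exceeds 50; inactive = the rest.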 Entries with a potency or affinity are not part of this list.

The test in a line: cytotoxicity in KRAS-transformed pancreatic duct cells, primary screen, cell-based, fluorescence, HTS (AID 431).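 Note: 0% = DMSO solvent wells and 100% = doxorubicin-treated wells.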 The following applies: HPDE-C7K KRASV12 cells, Alamar Blue viability, 48 h; at 10 µM; stronger effect = higher value.
For `CN(C)CCCN1c2ccccc2CCc2ccccc21`, the cytotoxicity was 20.3% (inactive). Turning to `COC(=O)C1=C(C)N(c2ccc(Cl)c(Cl)c2)C(=O)C1`, the cytotoxicity is 79% (active). With `CC1CCc2cc(F)ccc2N1C(=O)CCC(=O)O` (configuration not stated), the cytotoxicity was -12.5% (inactive).

For the compound `CC1CCCN(C(=O)c2ccc3nc[nH]c3c2)C1` (configuration not stated), the cytotoxicity was -23.2% (inactive). For `CCn1c(SCC(=O)Nc2nc(-c3ccccc3)cs2)nnc1-c1ccccc1O`, the cytotoxicity is 55.5% (active). Consider `Cc1nc(NC(=O)c2ccccc2)sc1-c1csc(NCc2ccco2)n1`, for which the cytotoxicity was 73.6% (active). With `CC(C)C(=O)Nc1c2c(nc3ccccc13)N(C)CC2`, the cytotoxicity is -4% (inactive). For `O=C(O)CCC(=O)OCC1CCCO1` (configuration not stated), the cytotoxicity is -8.8% (inactive). With `COc1ccc(-n2c(N)c(C(=O)NCc3ccco3)c3nc4ccccc4nc32)c(OC)c1`, the cytotoxicity was 5.2% (inactive).

For `CCOC(=O)N1CCN(c2ncnc3c2[nH]c2ccc(OC)cc23)CC1`, the cytotoxicity was 18.4% (inactive). As to `O=c1[nH]c(NCCO)nc2c1C1(CCCCC1)Cc1ccccc1-2`, the cytotoxicity was 17.6% (inactive). Turning to `C=CCn1cnc2c(c1=O)c1nc3ccccc3nc1n2-c1ccc(Cl)cc1`, the cytotoxicity was 0.8% (inactive). As to `O=C(COc1ccccc1)Nc1nnc(-c2ccccc2)o1`, the cytotoxicity was -10.7% (inactive).

As for `COC(=O)C1=C(C)N(C)C(C)=C(C(=O)OC)C1c1ccncc1`, the cytotoxicity was -1% (inactive). Take `Cc1cc(C)nc(NC(=O)c2cccc(Cl)c2)n1`: the cytotoxicity was -1.9% (inactive). The same measure for `CCCn1c(=C(C#N)C#N)s/c(=C2\C=Cc3ccccc3N2CC)c1=O`: 6% (inactive). On to `CSc1nc(SCC(=O)NCc2ccco2)c2c3c(sc2n1)CN(C)CC3`, for which the cytotoxicity was 4.2% (inactive). The same measure for `N#Cc1c(NC(=O)CCN2C(=O)c3ccccc3C2=O)oc(-c2ccccc2)c1-c1ccccc1`: 2.4% (inactive). For `NS(=O)(=O)c1ccc(Nc2nc(-c3ccc(O)cc3)cs2)cc1`, the cytotoxicity is 32.7% (inactive). For the compound `Cc1[nH]nc2c1C(c1ccc(F)cc1)C(C#N)=C(N)O2` (configuration not stated), the cytotoxicity was -10.6% (inactive). `Cc1cc(Cl)ccc1OCc1nc(-c2ccc(O)cc2)n[nH]1`: the cytotoxicity was 86.2% (active).

As to `CCN(CC)CCNC(=O)c1c(C)oc2cc(Br)c(OC)cc12`, the cytotoxicity is 15.1% (inactive).

Regarding `CCC(CC)C(=O)Nc1ccccc1NC(C)=O`, the cytotoxicity is -16% (inactive). On to `O=C(NCCCN1CCN(c2ccccc2F)CC1)C1CCC(=O)N1C1CCCC1` (configuration not stated), for which the cytotoxicity was -6.6% (inactive). Turning to `CCCn1c(=O)c(C(=O)Nc2nnc(C)s2)c(O)c2ccccc21`, the cytotoxicity was 62.2% (active). Take `CCc1ccc(-c2nc(CN3CCC(C(=O)NCCN(CC)c4ccccc4)CC3)c(C)o2)cc1`: the cytotoxicity was 39.2% (inactive). `C=C(C)COc1ccc(-c2nc(N)ncc2Oc2ccccc2OC)c(O)c1`: the cytotoxicity was -4.5% (inactive). Take `O=C(Nc1ccc(-c2noc(CCc3ccccc3)n2)cc1)c1cccnc1`: the cytotoxicity is 47% (inactive). The same measure for `Cc1cc(C(=O)CSc2nc3ccccc3n2CCC#N)c(C)n1Cc1cccs1`: -13.5% (inactive); for `Cc1nc(NCc2ccco2)c2c3c(sc2n1)CCC3`: 52% (active); for `Cc1cccn2c(=O)c(/C=N/O)c(N3CCCCC3)nc12`: 3.4% (inactive).

Consider `O=C(CSc1ncnc2ccccc12)N1CCCC1`, for which the cytotoxicity was -10.1% (inactive).

Regarding `CCN(CC)c1nc(-c2cccc(OC)c2O)nc2ccccc12`, the cytotoxicity is -8.4% (inactive). Consider `CCCCOc1ccc(-c2c(C#N)c(N)nc(SCC(N)=O)c2C#N)cc1`, for which the cytotoxicity is 105% (active). As to `CCc1[nH]nc2c1C(c1ccc(Br)s1)C(C#N)=C(N)O2` (configuration not stated), the cytotoxicity was 5% (inactive). On to `O=C(Nc1ccc(S(=O)(=O)N2CCCCC2)cc1)c1ccncc1`, for which the cytotoxicity was -7.1% (inactive). As to `O=C(COc1ccc(Cl)cc1Cl)NCCCn1ccnc1`, the cytotoxicity is 1.3% (inactive). On to `CCCCOc1ccc(C(=O)NC)cc1`, for which the cytotoxicity was -11.7% (inactive). As to `CCOC(=O)COc1ccc2nsnc2c1Cl`, the cytotoxicity was 2.6% (inactive). Consider `C=CCn1c(SCC(=O)Nc2ccc(N(C)C)cc2)nnc1-c1cccc(C)c1`, for which the cytotoxicity was 33% (inactive). In the case of `C/C(=N\O)C(=O)C(CN1CCCCC1)CN1CCCCC1`, the cytotoxicity was -6.8% (inactive). With `Cn1c(N)c(C(=O)CSc2nc3ccccc3n2-c2ccccc2)c(=O)n(C)c1=O`, the cytotoxicity was 103% (active).

Regarding `O=C1c2[nH]nc(-c3ccccc3O)c2C(c2ccccc2)N1Cc1ccco1` (configuration not stated), the cytotoxicity is 32.3% (inactive). The same measure for `Cc1ccc(Nc2nc(C)c(CCC(C)C)c(=O)[nH]2)cc1`: 1.8% (inactive); for `O=C1CCCc2nc(N3CCN(c4ccccc4)CC3)ncc21`: 20.9% (inactive); for `O=c1[nH]c(C(F)(F)F)nc2ccccc12`: -18.7% (inactive). For `CCOC(=O)C1CCCN(C(=O)c2cc3c(C)nc4ccccc4c3o2)C1` (configuration not stated), the cytotoxicity was -14.6% (inactive). `CC(=O)Nc1ccc(S(=O)(=O)N(C)c2ccc(O)cc2)cc1`: the cytotoxicity was -12.1% (inactive).

Consider `CCN(CC)CCNc1nc2c(c(=O)[nH]c(=O)n2C)n1CC(O)COc1ccc(Cl)cc1Cl` (configuration not stated), for which the cytotoxicity was 10.6% (inactive). Turning to `COc1ccc(N2CCN(Cc3cc(=O)oc4ccc(Cl)cc34)CC2)cc1`, the cytotoxicity was -1.6% (inactive). As to `CC(C)Cn1c(N)c(C(=O)NCC2CCCO2)c2nc3ccccc3nc21` (configuration not stated), the cytotoxicity is 22.7% (inactive). Turning to `Cc1ccc2[nH]c(=O)c(CN(CCc3ccccc3)C(c3nnnn3Cc3ccco3)C(C)C)cc2c1` (configuration not stated), the cytotoxicity is 60.2% (active).

`CCN1CCc2c(C#N)c(N3CCOCC3)nc(NCc3ccccc3)c2C1`: the cytotoxicity is -1.3% (inactive).

Regarding `Cc1cccc2cc(CN(CC3CCCO3)C(=O)c3ccncc3)c(=O)[nH]c12` (configuration not stated), the cytotoxicity is 7.7% (inactive). In the case of `C=CCOn1c(=O)c(=O)n(OCc2ccccc2)c2ccccc21`, the cytotoxicity was -23.8% (inactive). The same measure for `COC(=O)c1ccc(C(=O)OC)c(NC(=O)Nc2ccc3c(c2)OCO3)c1`: -0.1% (inactive); for `O=C(CN1CCN(c2ccccc2F)CC1)Nc1ccccc1F`: -7% (inactive). Take `Nc1c(Br)cc(Br)c(N2CCCC2=O)c1Br`: the cytotoxicity was 0.5% (inactive). For `CC1CCc2nc(NC(=O)CN3CCN(Cc4ccc5c(c4)OCO5)CC3)sc2C1` (configuration not stated), the cytotoxicity is 56.9% (active). Consider `Cc1cc(C(=O)NCCCN2CCN(C3CCCCC3)CC2)n(-c2ccccc2)n1`, for which the cytotoxicity was -1% (inactive). The same measure for `N#C/C(=C(/O)COC(=O)c1ccc2c(c1)OCCO2)c1nc2ccccc2[nH]1`: 17.6% (inactive); for `CC(C)CCOc1cccc(OCC(=O)N(C)C2CCS(=O)(=O)C2)c1` (configuration not stated): 4.8% (inactive); for `Cc1cccc(N(CC(=O)NCc2ccccc2)C(=O)Cn2nnc(-c3ccc(C)o3)n2)c1`: -14.9% (inactive). Turning to `CCc1ccccc1NC(=O)CN(C)C(=O)CN1C(=O)NC2(CCCCCC2)C1=O`, the cytotoxicity is 2.1% (inactive). `COc1cccc(C(=O)N(Cc2cc3cc(C)ccc3[nH]c2=O)CC2CCCO2)c1` (configuration not stated): the cytotoxicity is -14.2% (inactive). Regarding `CN(C)S(=O)(=O)n1cnc(-c2ccccc2)c1-c1ccccc1`, the cytotoxicity is -11.5% (inactive).

As to `CN1C(=O)CC(C(=O)Nc2ccc(F)cc2)SC1=Nc1ccc2c(c1)OCO2` (configuration not stated), the cytotoxicity was 12.5% (inactive). As for `Cc1cccc2sc(NC(=O)CN(C)S(=O)(=O)c3cccs3)nc12`, the cytotoxicity is 28.8% (inactive).

With `CN(C)c1ccc(-c2nn3c(-c4ccc(Cl)cc4Cl)nnc3s2)cc1`, the cytotoxicity is 50.5% (active). Turning to `CC1=C(C(=O)N(C)Cc2ccccc2)C2(CCC(C)CC2)OC1=O` (configuration not stated), the cytotoxicity is 1.3% (inactive). Take `Cc1ccc(/C=c2/sc3nnc(-c4ccccc4Cl)n3c2=O)o1`: the cytotoxicity is 50.1% (active). The same measure for `COc1ccc(NC(=O)CSc2nnc(-c3ccco3)n2C)cc1`: 0.5% (inactive); for `CCOC(=O)c1c(NC(=O)c2nn(CC)cc2Br)sc2c1CCCCC2`: 16.9% (inactive). In the case of `COc1ccc(NC(=O)N2CCCC(c3nc(-c4ccc(C(C)C)cc4)no3)C2)cc1` (configuration not stated), the cytotoxicity was 65.6% (active). The same measure for `Cc1cc(C)c(NC2=NCC(=O)N2C2CCCCC2)c(C)c1`: -9.5% (inactive); for `COc1ccc(C(=O)N2CCOCC2)cc1Br`: -1% (inactive); for `O=C(COc1ccccc1)NCCSc1ccccc1`: 0% (inactive).

For the compound `Cc1ccc(CNS(=O)(=O)c2ccc3oc(C(=O)O)c(C)c3c2)cc1`, the cytotoxicity is 1.5% (inactive). Regarding `COC(=O)c1ccc(CSc2nc3scc(-c4cccs4)c3c(=O)[nH]2)o1`, the cytotoxicity is 50.4% (active).

For the compound `O=C(c1ccncc1)N1CCN(C(=O)c2ccncc2)CC1`, the cytotoxicity is -16.4% (inactive). Take `C=CCOC(=O)C(C#N)c1nc2ccccc2nc1N1CCN(c2ccccc2OCC)CC1` (configuration not stated): the cytotoxicity was 4.2% (inactive).

For the compound `Cc1cccc(OCC(O)Cn2c(NCCCOC(C)C)nc3c2c(=O)[nH]c(=O)n3C)c1` (configuration not stated), the cytotoxicity was -8% (inactive). With `COc1cc(-c2c(C#N)c(N)nc3c2CCCC3)ccc1O`, the cytotoxicity was -23.5% (inactive). Turning to `Cc1ccccc1Nc1cc2ccccc2c(=O)[nH]1`, the cytotoxicity is 73.3% (active).

Turning to `O=C(O)c1cc(S(=O)(=O)N2CCCCCC2)ccc1Cl`, the cytotoxicity was -3.9% (inactive). For the compound `CCOC(=O)Cn1c(CN2CC(C)OC(C)C2)nc2c1c(=O)n(C)c(=O)n2C` (configuration not stated), the cytotoxicity was -2.5% (inactive).

For `CC(=O)Nc1ccc(N(C(=O)c2cnccn2)C(C(=O)NC2CCCCC2)c2ccc(O)cc2)cc1` (configuration not stated), the cytotoxicity is -16.5% (inactive). Consider `O=C(Nc1nccs1)c1cc2sccc2n1Cc1ccc(F)cc1`, for which the cytotoxicity is -3.4% (inactive).

With `COCc1[nH]nc2c1C1(C(=O)Nc3ccc(F)cc31)C(C#N)=C(N)O2` (configuration not stated), the cytotoxicity was -38.8% (inactive). In the case of `CCCCn1c(NC(=O)c2ccccc2)c(C#N)c2nc3ccccc3nc21`, the cytotoxicity is 112% (active).

In the case of `COCCn1c(SCC#N)nnc1-c1ccccc1O`, the cytotoxicity was -24.2% (inactive). Consider `O=C(Nc1ccc2ccccc2c1)c1cccnc1`, for which the cytotoxicity was 0.5% (inactive).

In the case of `COc1ccc(CC(=O)Nc2cccc(-c3nnc(-c4ccc(C)cc4)o3)c2)cc1OC`, the cytotoxicity was 18.8% (inactive). The same measure for `O=C1CSC(=S)N1c1cccnc1`: -10.8% (inactive). As to `CCNC(=O)c1cc2c(=O)n3cccc(C)c3nc2n(CCc2ccccc2)c1=N`, the cytotoxicity was 66.8% (active).

For the compound `CCOc1ccc(-c2[nH]ncc2Oc2ccccc2OCC)c(O)c1`, the cytotoxicity was 55.7% (active).

As to `C=CCOC(=O)CC(NC(=O)c1ccccc1)c1ccccc1` (configuration not stated), the cytotoxicity is -11.4% (inactive).

(Values after PubChem BioAssay AID431 (Sanford-Burnham Center for Chemical Genomics, 2006).)
